Source: the supplement of paper PMC8728848
The full list was thinned out, with the strongest signals kept by preference.

Assays:
Assay in all cases: glycan array binding signal (z-score within array); higher = stronger binding
Details in all cases: glycan notation: IUPAC condensed, linker removed
[1] = biological target: GalNAc(b1-4)GlcNAc(b1-2)Man(a1-3)[GalNAc(b1-4)GlcNAc(b1-2)Man(a1-6)]Man(b1-4)GlcNAc(b1-4)GlcNAc
Method in brief: (§1)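 Glycan array data were curated from 3228 arrays in the Consortium for Functional Glycomics database and kept only where the protein sequence was available. Glycan names were converted to IUPAC-condensed notation, and columns mapping to the same glycan were averaged. The binding signal is a within-array Z-score, averaged across arrays of the same protein sequence at different concentrations or buffers and across linkers. Negative Z-scores can be read as non-binding.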

GalNAc(b1-6)GalNAc = biological target: GalNAc(b1-6)GalNAc
Method in brief: as §1

GalNAc3S(b1-4)GlcNAc3S = biological target: GalNAc3S(b1-4)GlcNAc3S
Method in brief: as §1

GlcA(b1-6)Gal = biological target: GlcA(b1-6)Gal
Method in brief: as §1

[2] = biological target: GlcA3S(b1-3)Gal(b1-4)GlcNAc(b1-2)Man
Method in brief: as §1

[3] = biological target: GlcNAc(a1-4)Gal(b1-4)GlcNAc
Method in brief: as §1

[4] = biological target: GlcNAc(b1-3)Gal(b1-3)GalNAc
Method in brief: as §1

[5] = biological target: GlcNAc(b1-3)Gal(b1-4)GlcNAc(b1-2)Man(a1-3)[GlcNAc(b1-3)Gal(b1-4)GlcNAc(b1-2)Man(a1-6)]Man(b1-4)GlcNAc(b1-4)[Fuc(a1-6)]GlcNAc
Method in brief: as §1

[6] = biological target: GlcNAc(b1-3)Gal(b1-4)GlcNAc(b1-3)Gal(b1-4)GlcNAc(b1-2)[GlcNAc(b1-3)Gal(b1-4)GlcNAc(b1-3)Gal(b1-4)GlcNAc(b1-6)]Man(a1-6)[GlcNAc(b1-3)Gal(b1-4)GlcNAc(b1-3)Gal(b1-4)GlcNAc(b1-2)Man(a1-3)]Man(b1-4)GlcNAc(b1-4)[Fuc(a1-6)]GlcNAc
Method in brief: as §1

[7] = biological target: GlcNAc(b1-3)Gal(b1-4)GlcNAc(b1-3)Gal(b1-4)GlcNAc(b1-3)Gal(b1-4)GlcNAc(b1-2)Man(a1-3)[GlcNAc(b1-3)Gal(b1-4)GlcNAc(b1-3)Gal(b1-4)GlcNAc(b1-3)Gal(b1-4)GlcNAc(b1-2)Man(a1-6)]Man(b1-4)GlcNAc(b1-4)[Fuc(a1-6)]GlcNAc
Method in brief: as §1

[8] = biological target: GlcNAc(b1-3)[GlcNAc(b1-4)][GlcNAc(b1-6)]GlcNAc
Method in brief: as §1

[9] = biological target: GlcNAc(b1-3)[GlcNAc(b1-6)]GalNAc
Method in brief: as §1

Kdn(a2-6)Gal(b1-4)GlcNAc = biological target: Kdn(a2-6)Gal(b1-4)GlcNAc
Method in brief: as §1

Man(a1-3)[Man(a1-6)]Man = biological target: Man(a1-3)[Man(a1-6)]Man
Method in brief: as §1

[10] = biological target: Neu5Ac(a2-3)Gal(b1-3)GalNAc6S
Method in brief: as §1

[11] = biological target: Neu5Ac(a2-3)Gal(b1-4)GlcNAc(b1-3)Gal(b1-4)GlcNAc(b1-3)Gal(b1-4)GlcNAc(b1-2)Man(a1-3)[Neu5Ac(a2-3)Gal(b1-4)GlcNAc(b1-3)Gal(b1-4)GlcNAc(b1-3)Gal(b1-4)GlcNAc(b1-2)Man(a1-6)]GalNAc
Method in brief: as §1

[12] = biological target: Neu5Ac(a2-3)Gal(b1-4)GlcNAc(b1-6)[Neu5Ac(a2-3)Gal(b1-3)]GalNAc
Method in brief: as §1

[13] = biological target: Neu5Ac(a2-3)Gal(b1-4)[Fuc(a1-3)]GlcNAc(b1-6)[Gal(b1-3)]GalNAc
Method in brief: as §1

[14] = biological target: Neu5Ac(a2-3)[GalNAc(b1-4)]Gal(b1-4)Glc
Method in brief: as §1

[15] = biological target: Neu5Ac(a2-6)Gal(b1-4)GlcNAc(b1-2)Man(a1-6)[GlcNAc(b1-2)Man(a1-3)]Man(b1-4)GlcNAc(b1-4)GlcNAc
Method in brief: as §1

[16] = biological target: Neu5Ac(a2-6)Gal(b1-4)GlcNAc(b1-3)Gal(b1-4)GlcNAc(b1-3)Gal(b1-4)GlcNAc(b1-2)Man(a1-3)[Neu5Ac(a2-6)Gal(b1-4)GlcNAc(b1-3)Gal(b1-4)GlcNAc(b1-3)Gal(b1-4)GlcNAc(b1-2)Man(a1-6)]GalNAc
Method in brief: as §1

[17] = biological target: Neu5Ac(a2-6)Gal(b1-4)GlcNAc(b1-3)Gal(b1-4)GlcNAc(b1-3)GalNAc
Method in brief: as §1

Neu5Ac(a2-6)GalNAc = biological target: Neu5Ac(a2-6)GalNAc
Method in brief: as §1

[18] = biological target: Neu5Ac(a2-6)GalNAc(b1-4)GlcNAc6S
Method in brief: as §1

[19] = biological target: Neu5Ac(a2-8)Neu5Ac(a2-8)Neu5Ac
Method in brief: as §1

[20] = biological target: Neu5Gc(a2-3)Gal(b1-3)GlcNAc
Method in brief: as §1

[21] = biological target: Neu5Gc(a2-3)Gal(b1-4)GlcNAc(b1-3)Gal(b1-4)GlcNAc(b1-2)Man(a1-3)[Neu5Gc(a2-3)Gal(b1-4)GlcNAc(b1-3)Gal(b1-4)GlcNAc(b1-2)Man(a1-6)]Man(b1-4)GlcNAc(b1-4)GlcNAc
Method in brief: as §1

B1: AFL5 (Aspergillus fumigatus), Q4WB00 (protein)
chain: MDNFMEMTKKLGHQPELLRLRALDATYDDALEGKLVVAPLDMSEPGKKILDSGTADGTWLRNVRSKQSVPHDYYGSDVEGELFPKDPDGITYFAHSFKDPWPQQYLGFFDLVHIRGSLAGSAPEGPAPVIQNLTTLLKPGGWVQLMEMNAFSPPPNGPAMTDFAKMASEMFTGIGVGDFANNNKSMLEDAGLKNVQEKRVIVNLGKKAKPELHDQSIHGVTGPIVPLTSVARTVKSSFTGEQLDALPARVKEELETEGGQVEMIIAFGQKA
glycan array binding signal (z-score) [1]: 0.619 | glycan array binding signal (z-score) (GalNAc(b1-6)GalNAc): -0.013 | glycan array binding signal (z-score) (GalNAc3S(b1-4)GlcNAc3S): -0.187 | glycan array binding signal (z-score) (GlcA(b1-6)Gal): -0.217 | glycan array binding signal (z-score) [2]: 0.082 | glycan array binding signal (z-score) [3]: -0.335 | glycan array binding signal (z-score) [4]: 0.205 | glycan array binding signal (z-score) [5]: 0.456 | glycan array binding signal (z-score) [6]: 1.94 | glycan array binding signal (z-score) [7]: 1.47 | glycan array binding signal (z-score) [8]: -0.493 | glycan array binding signal (z-score) [9]: -0.216 | glycan array binding signal (z-score) (Kdn(a2-6)Gal(b1-4)GlcNAc): 0.092 | glycan array binding signal (z-score) (Man(a1-3)[Man(a1-6)]Man): 0.203 | glycan array binding signal (z-score) [10]: -0.456 | glycan array binding signal (z-score) [11]: 2.14 | glycan array binding signal (z-score) [12]: -0.74 | glycan array binding signal (z-score) [13]: 0.716 | glycan array binding signal (z-score) [14]: -0.53 | glycan array binding signal (z-score) [15]: -0.146 | glycan array binding signal (z-score) [16]: 2.17 | glycan array binding signal (z-score) [17]: -0.298 | glycan array binding signal (z-score) (Neu5Ac(a2-6)GalNAc): -0.731 | glycan array binding signal (z-score) [18]: 0.024 | glycan array binding signal (z-score) [19]: 0.079 | glycan array binding signal (z-score) [20]: -0.526 | glycan array binding signal (z-score) [21]: 0.635
